Measured values taken from the supplement of paper PMC8728848.
The full list was thinned out, with the strongest signals kept by preference.

How the values were obtained:
Experiment in all cases: glycan array binding signal (z-score within array); higher = stronger binding
Conditions in all cases: glycan notation: IUPAC condensed, linker removed
[1] = target: Fuc(a1-2)Gal(b1-3)GalNAc(a1-3)[Fuc(a1-2)]Gal(b1-4)Glc
Outline: (§1)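 From the Consortium for Functional Glycomics database, 3228 arrays were curated, keeping only those whose protein sequence was available. Binding is given as a within-array Z-score averaged across arrays sharing a protein sequence and across linkers. Negative Z-scores can be read as non-binding.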

[2] = target: Fuc(a1-2)Gal(b1-3)[Fuc(a1-4)]GlcNAc(b1-2)Man(a1-3)[Fuc(a1-2)Gal(b1-3)[Fuc(a1-4)]GlcNAc(b1-2)Man(a1-3)]Man(b1-4)GlcNAc(b1-4)GlcNAc
Outline: as §1

[3] = target: Fuc(a1-2)Gal(b1-4)Fuc(a1-3)]GlcNAc(b1-2)Man(a1-3)[Fuc(a1-2)Gal(b1-4)[Fuc(a1-3)]GlcNAc(b1-2)Man(a1-6)]Man(b1-4)GlcNAc(b1-4)GlcNAc
Outline: as §1

[4] = target: Fuc(a1-2)Gal(b1-4)GlcNAc(b1-3)Gal(b1-4)GlcNAc
Outline: as §1

[5] = target: Fuc(a1-2)Gal(b1-4)GlcNAc(b1-3)Gal(b1-4)GlcNAc(b1-3)Gal(b1-4)GlcNAc
Outline: as §1

[6] = target: Fuc(a1-2)Gal(b1-4)GlcNAc(b1-3)[Fuc(a1-3)[Gal(b1-4)]GlcNAc(b1-6)]Gal(b1-4)Glc
Outline: as §1

[7] = target: Fuc(a1-2)[Gal(a1-4)]Gal(b1-4)GlcNAc
Outline: as §1

[8] = target: Fuc(a1-2)[GalNAc(a1-3)]Gal(b1-3)GalNAc(a1-3)[Fuc(a1-2)]Gal(b1-4)GlcNAc
Outline: as §1

[9] = target: Fuc(a1-2)[GalNAc(a1-3)]Gal(b1-3)GlcNAc(b1-6)GalNAc
Outline: as §1

[10] = target: Fuc(a1-3)[Gal(b1-4)]GlcNAc(b1-3)Gal(b1-3)[Fuc(a1-4)]GlcNAc
Outline: as §1

[11] = target: Gal(a1-4)Gal(b1-3)GlcNAc(b1-2)Man(a1-3)[Gal(a1-4)Gal(b1-3)GlcNAc(b1-2)Man(a1-6)]Man(b1-4)GlcNAc(b1-4)GlcNAc
Outline: as §1

[12] = target: Gal(b1-3)GalNAc(b1-3)Gal
Outline: as §1

[13] = target: Gal(b1-3)GlcNAc(b1-3)Gal(b1-4)Glc
Outline: as §1

[14] = target: Gal(b1-3)[Fuc(a1-4)]GlcNAc(b1-3)Gal(b1-3)[Fuc(a1-4)]GlcNAc
Outline: as §1

[15] = target: Gal(b1-4)GalNAc(a1-3)[Fuc(a1-2)]Gal(b1-4)GlcNAc
Outline: as §1

[16] = target: Gal(b1-4)GlcNAc(b1-2)[Gal(b1-4)GlcNAc(b1-4)]Man(a1-3)[Gal(b1-4)GlcNAc(b1-2)Man(a1-6)]Man(b1-4)GlcNAc(b1-4)GlcNAc
Outline: as §1

[17] = target: Gal(b1-4)GlcNAc(b1-3)Gal(b1-3)GalNAc
Outline: as §1

[18] = target: Gal(b1-4)GlcNAc(b1-3)Gal(b1-4)GlcNAc(b1-2)[Gal(b1-4)GlcNAc(b1-3)Gal(b1-4)GlcNAc(b1-6)]Man(a1-6)[Gal(b1-4)GlcNAc(b1-3)Gal(b1-4)GlcNAc(b1-2)Man(a1-3)]Man(b1-4)GlcNAc(b1-4)[Fuc(a1-6)]GlcNAc
Outline: as §1

[19] = target: Gal(b1-4)GlcNAc(b1-3)Gal(b1-4)GlcNAc(b1-3)Gal(b1-4)GlcNAc(b1-2)Man(a1-3)[Gal(b1-4)GlcNAc(b1-3)Gal(b1-4)GlcNAc(b1-3)Gal(b1-4)GlcNAc(b1-2)Man(a1-6)]Man(b1-4)GlcNAc(b1-4)GlcNAc
Outline: as §1

[20] = target: Gal(b1-4)GlcNAc(b1-3)Gal(b1-4)GlcNAc(b1-3)Gal(b1-4)GlcNAc(b1-2)[Gal(b1-4)GlcNAc(b1-3)Gal(b1-4)GlcNAc(b1-3)Gal(b1-4)GlcNAc(b1-6)]Man(a1-6)[Gal(b1-4)GlcNAc(b1-3)Gal(b1-4)GlcNAc(b1-3)Gal(b1-4)GlcNAc(b1-2)Man(a1-3)]Man(b1-4)GlcNAc(b1-4)[Fuc(a1-6)]GlcNAc
Outline: as §1

[21] = target: Gal(b1-4)GlcNAc(b1-3)Gal(b1-4)GlcNAc(b1-6)[Gal(b1-3)]GalNAc
Outline: as §1

[22] = target: Gal(b1-4)GlcNAc(b1-3)[GlcNAc(b1-6)]Gal(b1-4)GlcNAc
Outline: as §1

[23] = target: Gal3S(b1-4)Glc6S
Outline: as §1

[24] = target: Gal3S(b1-4)[Fuc(a1-3)]Glc6S
Outline: as §1

[25] = target: Gal3S4S(b1-4)GlcNAc
Outline: as §1

[26] = target: GalNAc(a1-3)Gal
Outline: as §1

[27] = target: GalNAc(a1-3)GalNAc(b1-3)Gal(a1-4)Gal(b1-4)Glc
Outline: as §1

[28] = target: GalNAc(b1-3)Gal(a1-4)Gal(b1-4)GlcNAc(b1-3)Gal(b1-4)Glc
Outline: as §1

[29] = target: Glc(a1-4)Glc
Outline: as §1

[30] = target: Glc(a1-6)Glc(a1-6)Glc
Outline: as §1

[31] = target: GlcA3S(b1-3)Gal(b1-4)GlcNAc(b1-2)Man
Outline: as §1

[32] = target: GlcA3S(b1-3)Gal(b1-4)GlcNAc(b1-3)Gal(b1-4)Glc
Outline: as §1

[33] = target: GlcNAc(a1-4)Gal(b1-4)GalNAc
Outline: as §1

[34] = target: GlcNAc(a1-4)Gal(b1-4)GlcNAc(b1-3)Gal(b1-4)[Fuc(a1-3)]GlcNAc(b1-3)Gal(b1-4)[Fuc(a1-3)]GlcNAc
Outline: as §1

[35] = target: GlcNAc(b1-2)[GlcNAc(b1-4)]Man(a1-3)[GlcNAc(b1-4)][GlcNAc(b1-2)[GlcNAc(b1-6)]Man(a1-6)]Man(b1-4)GlcNAc(b1-4)[Fuc(a1-6)]GlcNAc
Outline: as §1

[36] = target: GlcNAc(b1-3)Gal(b1-4)GlcNAc(b1-3)Gal(b1-4)GlcNAc(b1-3)Gal(b1-4)GlcNAc(b1-2)Man(a1-3)[GlcNAc(b1-3)Gal(b1-4)GlcNAc(b1-3)Gal(b1-4)GlcNAc(b1-3)Gal(b1-4)GlcNAc(b1-2)Man(a1-6)]Man(b1-4)GlcNAc(b1-4)GlcNAc
Outline: as §1

[37] = target: GlcNAc(b1-6)GalNAc
Outline: as §1

[38] = target: Man(a1-3)[Man(a1-6)]Man(b1-4)GlcNAc(b1-4)[Fuc(a1-6)]GlcNAc
Outline: as §1

[39] = target: Neu5Ac(a2-3)Gal(b1-3)GlcNAc(b1-2)Man
Outline: as §1

[40] = target: Neu5Ac(a2-3)Gal(b1-3)GlcNAc(b1-2)Man(a1-3)[GlcNAc(b1-4)][Neu5Ac(a2-3)Gal(b1-3)GlcNAc(b1-2)Man(a1-6)]Man(b1-4)GlcNAc(b1-4)GlcNAc
Outline: as §1

[41] = target: Neu5Ac(a2-3)Gal(b1-3)GlcNAc(b1-3)GalNAc
Outline: as §1

[42] = target: Neu5Ac(a2-3)Gal(b1-3)GlcNAc(b1-6)GalNAc
Outline: as §1

[43] = target: Neu5Ac(a2-3)Gal(b1-3)[Fuc(a1-4)]GlcNAc
Outline: as §1

[44] = target: Neu5Ac(a2-3)Gal(b1-4)GlcNAc(b1-2)Man(a1-3)[Neu5Ac(a2-6)Gal(b1-4)GlcNAc(b1-2)Man(a1-6)]Man(b1-4)GlcNAc(b1-4)GlcNAc
Outline: as §1

[45] = target: Neu5Ac(a2-3)Gal(b1-4)GlcNAc(b1-3)Gal
Outline: as §1

[46] = target: Neu5Ac(a2-3)Gal(b1-4)GlcNAc(b1-3)Gal(b1-4)GlcNAc(b1-6)[Gal(b1-3)]GalNAc
Outline: as §1

[47] = target: Neu5Ac(a2-6)Gal(b1-4)GlcNAc(b1-2)Man(a1-3)[Neu5Ac(a2-6)Gal(b1-4)GlcNAc(b1-2)Man(a1-6)]Man(b1-4)GlcNAc(b1-4)GlcNAc
Outline: as §1

[48] = target: Neu5Ac(a2-6)GlcNAc(b1-4)GlcNAc(b1-4)GlcNAc
Outline: as §1

[49] = target: Neu5Ac(b2-6)GalNAc
Outline: as §1

[50] = target: Neu5Gc(a2-3)Gal(b1-3)GlcNAc
Outline: as §1

[51] = target: Neu5Gc(a2-3)Gal(b1-4)GlcNAc
Outline: as §1

[52] = target: Neu5Gc(a2-6)GalNAc
Outline: as §1

B1: Epa11 (Candida glabrata) (protein)
chain: MGSSHHHHHHSSGLVPRGSHMASSNAPNYPVGCSPSVGTQLTPGLSLEVYAYPMDGNNGYCWNATYKDPEFPRSGYLKNKLLGKADGVVGPLNFLAKNKDCSPKVDTLPAGFNFPQPITVTNFTMVLFGYLAPKQSGKYTFKLLADDLLLLNLGATNAFDCCNREATKNNLGEFLAYNLWPNQDKNVTVYLEKGVYYPLRLFFNNRDGGSQLDFSYYFNDSPAPLTDFSGMFFSVPDGAECPARI
- glycan array binding signal (z-score) [1]: -0.518
- glycan array binding signal (z-score) [2]: -0.183
- glycan array binding signal (z-score) [3]: 2.88
- glycan array binding signal (z-score) [4]: -0.92
- glycan array binding signal (z-score) [5]: -0.015
- glycan array binding signal (z-score) [6]: 0.437
- glycan array binding signal (z-score) [7]: 0.294
- glycan array binding signal (z-score) [8]: -0.24
- glycan array binding signal (z-score) [9]: -0.276
- glycan array binding signal (z-score) [10]: -0.232
- glycan array binding signal (z-score) [11]: 1.7
- glycan array binding signal (z-score) [12]: -0.185
- glycan array binding signal (z-score) [13]: -0.214
- glycan array binding signal (z-score) [14]: 2.35
- glycan array binding signal (z-score) [15]: -0.453
- glycan array binding signal (z-score) [16]: -0.412
- glycan array binding signal (z-score) [17]: -0.415
- glycan array binding signal (z-score) [18]: 1.98
- glycan array binding signal (z-score) [19]: 2.67
- glycan array binding signal (z-score) [20]: 1.94
- glycan array binding signal (z-score) [21]: 1.77
- glycan array binding signal (z-score) [22]: -0.836
- glycan array binding signal (z-score) [23]: 0.304
- glycan array binding signal (z-score) [24]: 1.71
- glycan array binding signal (z-score) [25]: -0.9
- glycan array binding signal (z-score) [26]: -0.428
- glycan array binding signal (z-score) [27]: -0.437
- glycan array binding signal (z-score) [28]: -0.094
- glycan array binding signal (z-score) [29]: -1.42
- glycan array binding signal (z-score) [30]: -0.516
- glycan array binding signal (z-score) [31]: 0.356
- glycan array binding signal (z-score) [32]: -0.579
- glycan array binding signal (z-score) [33]: -0.891
- glycan array binding signal (z-score) [34]: 0.211
- glycan array binding signal (z-score) [35]: 2.33
- glycan array binding signal (z-score) [36]: -0.16
- glycan array binding signal (z-score) [37]: -0.586
- glycan array binding signal (z-score) [38]: 5.52
- glycan array binding signal (z-score) [39]: -0.819
- glycan array binding signal (z-score) [40]: 2.81
- glycan array binding signal (z-score) [41]: 0.127
- glycan array binding signal (z-score) [42]: 0.52
- glycan array binding signal (z-score) [43]: -0.534
- glycan array binding signal (z-score) [44]: -0.573
- glycan array binding signal (z-score) [45]: -0.477
- glycan array binding signal (z-score) [46]: -0.079
- glycan array binding signal (z-score) [47]: -0.433
- glycan array binding signal (z-score) [48]: -0.053
- glycan array binding signal (z-score) [49]: -0.375
- glycan array binding signal (z-score) [50]: 0.029
- glycan array binding signal (z-score) [51]: -0.644
- glycan array binding signal (z-score) [52]: -0.604
